# Data from PMC5540273 (PLoS ONE, 2017).
# pKd: −log10 of the molar value.
# What was measured:
# [1] = tested on: STK16
# [2] = tested on: STK33
# [3] = tested on: STK36
# [4] = tested on: TEC
# [5] = tested on: TESK1
# [6] = tested on: TGFBR1
# [7] = tested on: TGFBR2
# [8] = tested on: T1, TIE2
# T1 construct: gene TEK
# 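Further: kd values determined as follow-up on hits from a single-replicate KINOMEscan panel screen.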
smiles,measurement,setting,value
c1ccc(-c2ccc3c(-c4ccnc(Nc5ccc6c(c5)OCCO6)n4)cnn3n2)cc1 [GW818941],pKd,[1],6.21
Cc1ccc(C)c(NC(=O)NCCNc2ccnc(Nc3ccc(F)cc3)n2)c1 [GSK1379878],pKd,[1],< 5.00
Cl.Cl.c1ccc(-c2cc3ccncc3cc2OC2CCNCC2)cc1 [GSK1122999],pKd,[2],< 5.00
same,pKd,[3],< 5.00
CCc1nc(-c2cccc(N(C)S(=O)(=O)c3ccccc3)c2)c(-c2ccnc(Nc3ccc(N4CCN(C(C)=O)CC4)nc3)n2)s1 [GSK1645895],pKd,[3],7.25
Cc1ccc(O)cc1Nc1cc(C(F)(F)F)nc2ccc(-c3ccncc3)cc12 [GW630823],pKd,[4],< 5.00
Cn1ccc2ncnc(Nc3ccc(Oc4cccc(Cl)c4)c(Cl)c3)c21,pKd,[4],< 5.00
CS(=O)(=O)CCNCc1nc(-c2ccc3ncnc(Nc4ccc(OCc5cccc(F)c5)c(Cl)c4)c3c2)cs1.Cl [GW583340],pKd,[5],< 5.00
O=C(c1ccc(-c2cc(-c3c[nH]nc3-c3ccccn3)ccn2)cc1)N1CCCC1 [GW792479],pKd,[6],6.77
Clc1ccc(-c2cc(-c3c[nH]nc3-c3ccccn3)ccn2)cc1 [GW681251],pKd,[7],6.28
CC(C)N1CCC(n2cnc(-c3ccc(F)cc3)c2-c2ccnc(N)n2)CC1 [SB-223132],pKd,[8],< 5.00
